# “And” between values parts separate entries of the source, which are not always exact repeats. Identical values can stand only once. The panel holds about 83,000 compounds, 20% with a hit somewhere; the sample as a whole holds those more often.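 Each cell line was grown in a 96-well plate and treated with one concentration of compound for 48 hours. Values below 10 were considered active.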 A number with no mark means an inactive call. The source made the active and inactive calls.
# System: MDA-MB-468 breast
# Test: NCI-60 one-dose screen, 48 h (100 = growth as untreated, 0 = no growth, -100 = all killed)
# Details: 10 µM unless noted
row,SMILES,growth
1,COc1cc2nc(-c3ccc(C(F)(F)F)cc3)cc(OCCN3CCCC3)c2cc1OC,89.4%
2,c1ccc2c3c([nH]c2c1)C(c1ccc(C2NCCc4c2[nH]c2ccccc42)cc1)NCC3 (centres undefined),-83.2% (active)
3,O=c1oc2ccc(-c3ccc(F)cc3F)cc2c(=O)n1-c1cccc(C(F)(F)F)c1,-12.8% (active) and -5.33% (active)
4,CCC(=C(c1ccc(OCCN(CC)CC)cc1)c1ccc(OCCN(CC)CC)cc1)c1ccc(Cl)cc1,-79.1% (active)
5,Nc1c(C(=O)Nc2c(Cl)cccc2Cl)sc2nc3c(cc12)CCCC3,82.3%
6,O=C1CN(c2ccccc2)C(=O)C1C(=O)Nc1ccc(Cl)c(Cl)c1 (centres undefined),19.2% [100 µM]
7,O=[N+]([O-])c1cc(Cl)c2[nH]c3c(Cl)cc([N+](=O)[O-])cc3c2c1,-17.9% (active)
8,O=C(CSc1nc2ccccc2c(=O)n1-c1ccc(S(=O)(=O)Nc2ccc(Cl)nn2)cc1)Nc1ccc(S(=O)(=O)Nc2ccc(Cl)nn2)cc1,94.9%
9,O=S(=O)(Nc1cc(Cl)c(F)c(Cl)c1)c1ccc(-c2cnc(C3CC3)o2)cc1,13.5%
10,N=c1c(C(=O)OCc2ccccc2)ncc(CCl)n1O,68.6%
11,CC1=C(C)C(=O)C(Nc2cccc(C)c2)=C(Br)C1=O,-43.1% (active)
12,CCCCCCCCCCOC(c1ccccc1)c1ccccc1,92.1%
13,CNc1cc2nc3cc(NC)c(C)cc3cc2cc1C,-11.5% (active)
14,COc1cc(/C=N/NC(=S)NNC(=S)NC2CCCCC2)cc(OC)c1OC,94.2%
